Assay results as given in PubChem BioAssay (NCI).
Compounds without any hit were thinned out: in the full panel of roughly 79,000, 15% have a hit. Rule as the data show it: active = growth inhibition above about 70%; inactive = the rest.

Assays:
[1] = NCI Yeast Anticancer Drug Screen. Data for the rad50 strain (AID 155);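 also: 0% = growth of vehicle-only cultures of the same strain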; conditions: S. cerevisiae rad50 strain growth inhibition; at 50.0 µM; hits give high values
Outline: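 Relative growth inhibition (compound vs vehicle) was measured in yeast with a defined repair-gene alteration.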

[2] = NCI Yeast Anticancer Drug Screen. Data for the mec2-1 strain (AID 157); conditions: S. cerevisiae mec2-1 strain, at 50.0 µM, hits give high values
Outline: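 Test agents were screened against the mec2-1 yeast strain, with defined DNA repair or cell cycle alteration. Growth was scored as inhibition against vehicle-only controls.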

[3] = NCI Yeast Anticancer Drug Screen. Data for the sgs1 mgt1 strain (AID 161);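 also: 0% = growth of cultures given vehicle only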; conditions: S. cerevisiae sgs1 mgt1 strain, at 50.0 µM, hits give high values
Outline: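 Read-out: growth inhibition vs vehicle controls. Cells: mutant yeast strain deficient in DNA damage repair.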

[4] = NCI Yeast Anticancer Drug Screen. Data for the cln2 rad14 strain (AID 165);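 also: 0% = growth equal to vehicle treated cultures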; conditions: S. cerevisiae cln2 rad14 strain, at 50.0 µM, hits give high values
Outline: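 Growth of compound-exposed yeast (cln2 rad14 genotype) measured and expressed as inhibition relative to vehicle.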

[5] = NCI Yeast Anticancer Drug Screen. Data for the bub3 strain (AID 167); conditions: S. cerevisiae bub3 mutant strain, at 50.0 µM, hits give high values
Outline: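 Screening used yeast with an engineered genetic alteration affecting cell cycle control. Compound-exposed cultures were compared with vehicle cultures, and reduced growth was taken as inhibition.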

[6] = NCI Yeast Anticancer Drug Screen. Data for the mlh1 rad18 strain (AID 175); conditions: S. cerevisiae mlh1 rad18 strain growth inhibition; at 50.0 µM; hits give high values
Outline: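 In this whole-cell yeast screen, a strain with altered DNA damage repair is challenged with compound, and its growth is measured against matched vehicle-treated controls.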

Measured: growth inhibition

c1ccc(C2SCCN2c2ccccc2)cc1 (stereo not given)
inactive: [1] 9.2% | [2] -0.35% | [3] -20.4% | [4] 9.95% | [5] 11.8% | [6] -14.4%

COC1/C=C/OC2(C)Oc3c(C)c(OC(C)=O)c4c(c3C2=O)C(=O)C=C(NC(=O)/C(C)=C\C=C\C(C)C(OC(C)=O)C(C)C(O)C(C)C(OC(C)=O)C1C)C4=O (stereo not given)
inactive: [1] 13.6% | [2] 20.7% | [3] 26.1% | [4] 21.6% | [5] 9.45% | [6] 42.9%

CCN=c1c([N+](=O)[O-])c(NC(=O)c2ccccc2)sn1CC
inactive: [1] -9.1% | [2] -5.65% | [3] -5.5% | [4] 28% | [5] -7.75% | [6] -5.7%

O=C(C[n+]1cc(Br)cc(Br)c1)c1ccc(Br)cc1
inactive: [1] -16.9% | [2] -0.15% | [3] -0.05% | [4] -0.9% | [5] -4.95% | [6] 37.9%

c1cnc(NC(Nc2cnccn2)C2CCCCC2)cn1
inactive: [1] -2.25% | [2] -1.55% | [3] -6.6% | [4] -20.9% | [5] 4.25% | [6] 1.35%

CCOC(=O)CN(c1c(C)cc(C)c(N(CC(=O)OCC)S(=O)(=O)c2ccccc2)c1C)S(=O)(=O)c1ccccc1
inactive: [1] 40.5% | [2] 8.95% | [3] 24.8% | [4] -9.2% | [5] 4.5% | [6] 19.9%

CSc1cnn(CCC#N)c(=O)n1
inactive: [1] 16.4% | [2] 14.1% | [3] 19.9% | [4] 2.4% | [5] 15.7% | [6] 2.35%

N#Cc1ccccc1/C=N/O
inactive: [1] 0.15% | [2] -6.55% | [3] -8.75% | [4] 0.95% | [5] -18.4% | [6] -14.1%

Nc1nc([O-])c([I+]c2ccccc2)c(=O)[nH]1
inactive: [1] -17.5% | [2] -11.8% | [3] 3.7% | [4] -8.5% | [5] 0.15% | [6] -6.45%

COCCCCCC(=O)OC
inactive: [1] 5.05% | [2] 17.1% | [3] 6.4% | [4] 4.5% | [5] -7% | [6] 0.5%

Nc1cc2c(cc1/C=C1\CCNC1=O)OCO2
inactive: [1] -5.65% | [2] -12.1% | [3] -22.2% | [4] -6.6% | [5] -11.8% | [6] -4.85%

CCCCSc1nc2c(=O)n(C)c(=O)n(C)c2n1C
inactive: [1] 2.1% | [2] 1.15% | [3] 10.8% | [4] -5.7% | [5] -12.7% | [6] 6.95%

O=[N+]([O-])c1ccc(Cn2on2-c2ccccc2)cc1
inactive: [1] 8.55% | [2] 21.1% | [3] 9.1% | [4] -16.7% | [5] 24.4% | [6] -23.9%

CCO/N=C(\N)c1ccccc1
inactive: [1] -8.4% | [2] 1.75% | [3] -2.5% | [4] -18.9% | [5] 0.95% | [6] 3.25%

CC1(C)COC(C2(C)C(=O)C=C(c3ccccc3)c3ccccc32)=N1 (stereo not given)
inactive: [1] 25.3% | [2] -11.8% | [3] 29.8% | [4] 12.8% | [5] 3.9% | [6] 11.8%

Nc1cc2c(cc1[N+](=O)[O-])-c1cccc(F)c1C2
inactive: [1] 63.6% | [2] 7.65% | [3] 0.65% | [4] 10.8% | [5] -9.15% | [6] 33%

CCCCCCCC/C=C/CCCCCC1CCCC(C)N1 (stereo not given)
inactive: [1] 26.9% | [2] -20.6% | [3] 2.3% | [4] 3.65% | [5] -11.2% | [6] -2.55%

O=C(O)CC(CC(=O)O)c1ccc2c(c1)OCO2
inactive: [1] -32.6% | [2] -20.9% | [3] -3.7% | [4] -1.2% | [5] -35.8% | [6] -13.1%

COc1ccc(CCc2cc(OC)c(O)c(OC)c2)cc1
inactive: [1] 18.5% | [2] 14.8% | [3] 36% | [4] 19% | [5] 30.1% | [6] 41%

Nc1[nH]c(=O)nc2c1cnn2Cc1ccccc1
inactive: [1] -0.75% | [2] -10.1% | [3] -14.2% | [4] -12.2% | [5] -2.7% | [6] -3.8%
